Bioassay records (PubChem)
HCV inh = inhibitors of hepatitis C virus infection; Huh7.5.1 HCVcc-Cre infection, luciferase reporter, 44 h; Potency, µM (highest dose often 41.8 µM), for inactives: at the highest dose activity change, negative = inhibition, actives largely listed as inhibitors; 340,000 tested, 3.4% active; active = well fitted inhibition curve with a large enough effect; inconclusive = small, poorly fitted or top-dose-only effect, or another doubt; inactive = no such curve, though single readings can be large or run the other way; also: potency is read from the fitted curve at half-maximal effect
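Infectious HCV cell culture screen: compound-treated cells (1,000/well, pre-plated 4 h) are infected with HCVcc-Cre at roughly 0.5 moi and grown 44 h. Infection is quantified by luciferase signal after 15 min substrate incubation at room temperature.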
MARV entry inh = inhibitors of Marburg virus binding or cell entry; AID 540276; Potency, µM (series often up to 37.8 µM), without a hit: at the top dose activity change, negative = inhibition, most hits filed as inhibitors; 300,000 tested, 1.8% active; Marburg virus pseudotyped entry inhibition, cell reporter; calls by dose curve; tested in HEK293 cells; also: potency is read from the fitted curve at half-maximal effect
HCMV antiviral = human cytomegalovirus inhibition | AID 1259415 | HFF cells, HCMV-luciferase reporter, 72 h; hits give low values | 410,000 tested, 4.5% active | activity change, negative = inhibition, % at 57.5 µM; in the data active = activity change below about -60%; inconclusive = no clear call, values can overlap the other calls; inactive = above about -39%
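Compounds were evaluated in HFFs infected with an HCMV luciferase reporter virus (MOI 1 PFU/cell). Luciferase in lysates collected 72 h post infection served as the replication measure.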
FMDV inh = foot and mouth disease virus antiviral activity. FMDV antiviral cell-based qHTS. 410,000 tested, 1.2% active. Potency, µM (highest dose often 57.9 µM), for the others: top-dose activity change, negative = inhibition, hits mostly inhibitors; calls by dose curve; tested in HEK293T cells; also: read-out not given here; potency is read from the fitted curve at half-maximal effect; nearly all actives have a fitted effect of over 45% in size
Lassa entry inh = blocks Lassa virus binding to or entry into cells; 300,000 tested, 1.2% active; Potency, µM (highest dose often 37.9 µM), for inactives: at the top dose activity change, negative = inhibition, usual class: inhibitors; AID 540256; Lassa virus pseudotype entry inhibition, cell reporter; calls by dose curve; tested in HEK293 cells; also: potency is read from the fitted curve at half-maximal effect; nearly all actives have a fitted effect of over 50% in size
Active calls of the source: *; ? = inconclusive; / = no result given; [ ] = dose if it differs, or a comment. An excerpt weighted towards active compounds, which were near 7.9% of everything screened. % is scaled to controls: 0 for no effect and ±100 for the full control effect.

SMILES	HCV inh	MARV entry inh	HCMV antiviral	FMDV inh	Lassa entry inh
COc1ccc(N2CCN(c3nc4ccc(C(=O)c5ccccc5)cc4n4cnnc34)CC2)cc1	/	/	0.0	-18.7%	25.6%[46.1 µM]
CC(=O)c1ccc(NC(=O)CCn2cccn2)cc1	/	/	19.0	12.8%	-14.9%[46.1 µM]
Cc1cc[n+](CC(=O)c2ccc(NC(=O)c3ccccc3)cc2)c2ccccc12	-12.0%	/	-97.4*	?	/
CN(C)c1ccc(NC(=O)Cn2nnc3sc4c(c3c2=O)CCC(C(C)(C)C)C4)cc1 (stereo not drawn)	/	-2.4%[46.1 µM]	-3.3	-0.5%	?
O=S(=O)(c1ccc(OCC(O)CNC23CC4CC(CC(C4)C2)C3)c(Cl)c1)N1CCOCC1 (stereo not drawn)	?	2µM*	-12.1	-0.7%	-3.4%[46.1 µM]
CCNC(=O)c1c(NC(=O)Cc2coc3cc(C)cc(C)c23)sc2c1CCCC2	/	-2.4%[46.1 µM]	17.5	-17.7%	3.4%[46.1 µM]
CCc1ccc(-n2c(=O)c3sc4ccccc4c3n(CC(=O)N(CC)Cc3ccccc3)c2=O)cc1	/	?	7.0	0.0%	2.4%[46.1 µM]
Cc1ccc2[nH]c(C(F)(F)F)cc(=O)c2c1	9.4%	?	-73.0*	-19.1%	?
CC(Cc1ccccc1)NC(=O)CC(c1ccccc1)c1ccccc1O (stereo not drawn)	?	?	-21.0	-29.2%	5.62µM*
Cc1cccc[n+]1CC(=O)/C=C1\N(C)c2ccccc2C1(C)C	-30.2%	?	-94.5*	?	?
CC(=O)Nc1cccc(NC(=O)CSc2ncc(C(=O)Nc3ccc(F)cc3)c(=O)n2C)c1	-3.6%	?	3.7	?	-25.7%
COC(=O)[C@H]1[C@H](CO)[C@H]2Cn3c(ccc(Br)c3=O)[C@@H]1N2S(=O)(=O)c1cn(C)cn1	/	/	-10.0	/	/
CCC1CN(CCNC(=O)c2ccc3c(c2)OCCO3)Cc2cc(OC)ccc2O1 (stereo not drawn)	/	/	/	8.3%	/
Cc1ccc(SCc2ccc(C(=O)NCc3ccncc3)cc2)cc1	-23.5%	?	-77.6*	/	-10.4%
COc1ccc(NC(=O)CSc2ccccc2)cn1	-6.0%	?	-103.1*	32.6%	?
Nc1c(C(=O)Nc2cccc(Br)c2)sc2nc3c(cc12)N1CCC3CC1	/	?	?	-24.1%	7.3%[46.1 µM]
O=C(Nc1ccc(NC(=O)C2CCCCC2)nc1)c1ccccn1	-28.0%	?	59.9	-2.3%	?
Cc1cccn2c(Nc3ccccc3)c(-c3cccs3)nc12	/	-11.2%[46.1 µM]	-60.9*	-7.2%	21.2%[46.1 µM]
COCCCNc1nc2c(c(=O)n(C)c(=O)n2C)n1Cc1ccccc1	/	-22.3%[46.1 µM]	-5.6	?	2.9%[46.1 µM]
CN1/C(=C/C(=S)NC(=O)C2(C)CC2(Cl)Cl)C(C)(C)c2ccccc21 (stereo not drawn)	?	?	-69.2*	-23.4%	12.6%[46.1 µM]
Cc1cnc(SCc2ccccn2)nc1C1CCCN(C(=O)c2noc3c2CCCC3)C1 (stereo not drawn)	/	/	/	20µM*	/
COC(=O)c1c[nH]c2c1-c1cc(C(=O)OCc3ccccc3)n(S(=O)(=O)c3ccc(C)cc3)c1C(=O)C2=O	?	-15.9%	111.9	7.94µM*	?
Cc1nn(-c2ccccc2)c(C)c1C(=O)OCC(N)=O	7.8%	/	-30.1	10.0%	/
CC(C)(C)C1=CC(=O)C(=O)C(C(C)(C)C)=C1	?	-19.6%	/	28.2µM*	?
CNS(=O)(=O)c1cn(CC(=O)Nc2ccc(C(C)=O)cc2)cc1S(=O)(=O)NC	/	/	0.0	28.6%	?
SMILES	HCV inh	MARV entry inh	HCMV antiviral	FMDV inh	Lassa entry inh
O=C(Cn1cnc2ccccc21)Nc1ccc2c(c1)OCCCO2	11.2µM*	/	?	-5.7%	/
Cc1ccc(N(CC(=O)N2CC(=O)Nc3ccccc32)S(=O)(=O)c2ccc3c(c2)OCCO3)cc1	9.2%	6.7%	-62.5*	5.4%	?
COc1ccccc1NC(=O)Cn1nnc(-c2ccccc2NC(=O)c2ccco2)n1	?	-28.0%	-3.0	?	?
NC(=O)COC(=O)c1cccnc1Nc1ccccc1F	4.5%	16.5%[46.1 µM]	-70.7*	14.3%	19.4%
CCOC(=O)c1cccc(NC(=O)Cn2ncc3c(=O)oc4ccccc4c32)c1	/	4.8%[46.1 µM]	7.4	-21.3%	6.9%[46.1 µM]
O=C(OCC1OC2C(Oc3nc(=O)ccn32)C1O)c1ccccc1 (stereo not drawn)	5.8%	-5.8%	6.7	18.5%	4.9%
COCCCNC(=O)c1cc(Sc2ccc(F)cc2)nc2ccccc12	?	-15.3%	-60.9*	-21.3%	-8.2%
CN(C)CCOc1ccc(C(C)(C)c2ccccc2)cc1	7.7%	?	-26.5	-2.0%	-12.9%
